The values below come from PubChem BioAssay (NCI).

The panel holds about 83,000 compounds, 20% with a hit somewhere; the sample as a whole holds those more often.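 Values shown are percent growth following 48 h exposure of cells in 96-well plates to a single concentration of compound; below 10 was considered active.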 Values without a mark were called inactive. Calls of active or inactive are those of the source.

The experiment deals with A549/ATCC NSCLC. In words: NCI-60 one-dose screen, 48 h (100 = growth as untreated, 0 = no growth, -100 = all killed). Particulars: 10 µM. On the procedure:
Growth inhibition of the A549/ATCC human Non-Small Cell Lung tumor cell line is measured as a screen for anti-cancer activity. Cells are grown in 96 well plates and exposed to the test compound for 48 hours. Compounds are tested at a single concentration, which is 10^-5 M for most compounds. The reported endpoint is percent growth (GI% or GIPRCNT), where numbers from 0 - 100% represent growth inhibition, and numbers from -100% - 0 represent cell death. For example, a value of 40 represents 60% growth inhibition. A value of 0 means no net growth occurred over the course of the experiment. A value of -40 indicates 40% of cells at the beginning of the experiment died by the end of the experiment. A value of -100 means all cells are dead at the end of the experiment.
NCI-60 Human Tumor Cell Lines Screen was performed using the standard one-dose NCI protocol, which is described in more detail at https://dtp.cancer.gov/discovery_development/nci-60/default.htm.
Compounds with GIPRCNT values below 10 were considered active. Activity score was based on GIPRCNT using the following formula: […]
Score is 0 for GIPRCNT values of 100 or above, 50 for GIPRCNT values of 0, and 100 for GIPRCNT values of -100.
`Cc1cc(CSc2ccccc2C(=O)N2CC=C(c3ccccc3)CC2)on1`: the growth was 94.6%. `CCOC(=O)c1cc(C(=O)c2cc(OC)c(OC)c(OC)c2)n2ncc3ccccc3c12`: the growth is 54.8%.

For `O=[N+]([O-])c1cccc(/C=N/NC(=S)NC23CC4CC(CC(C4)C2)C3)c1`, the growth is 56.5%. With `CC(=O)C1CCC2C3CC=C4CC(SC(=N)N)CCC4(C)C3CCC12C` (stereo not given), the growth is 47.5%.

On to `C=C(NC(=O)C(=C)NC(=O)c1csc(C2=NC3c4csc(n4)C4NC(=O)c5csc(n5)C(C(C)(O)C(C)O)NC(=O)C5CSC(=N5)C(=CC)NC(=O)C(C(C)O)NC(=O)c5csc(n5)C3(CC2)NC(=O)C(C)NC(=O)C(=C)NC(=O)C(C)NC(=O)C(C(C)CC)NC2C=Cc3c(C(C)O)cc(nc3C2O)C(=O)OC4C)n1)C(N)=O` (stereo not given), for which the growth was 72.2%.

With `O=C1/C(=C/c2ccc3c(c2)OCO3)SC(=S)N1C1c2ccccc2Oc2ccccc21`, the growth is 109%.

Take `Cc1ccc(NC(=O)N2CCCCC2)cc1[N+](=O)[O-]`: the growth was 39.5%. In the case of `NNC(=O)Oc1c(Cl)cc(Cl)cc1[N+](=O)[O-]` it was 96.9%.

In the case of `CN(C)c1nc(N)c2nccnc2n1`, the growth was 99.6%. As to `COc1cc(/C=C2\CCCC3=C2N=C2SC(C)=CN2C3c2cc(OC)c(OC)c(OC)c2)cc(OC)c1OC` (stereo not given), the growth was -23.4% (active).

On to `COc1ccc2c(c1)C(=O)/C(=C/c1ncc([N+](=O)[O-])n1C)O2`, for which the growth is -27.8% (active). As for `COc1ccc2nc(Cl)c(Cn3nnc(Cc4ccccc4)n3)cc2c1`, the growth is 31.5%.

On to `C[C@H]1[C@H](OC(=O)CCC(=O)O)O[C@@H]2O[C@]3(C)CC[C@H]4[C@H](C)CC[C@@H]1[C@@]24OO3`, for which the growth is 42%.

On to `COc1ccc(-c2onc(N)c2-c2cc(OC)c3c(c2)OCO3)cc1`, for which the growth is 32.2%. Regarding `COc1ccc(/C=C2\CCCC3=C2NC(N)=NC3c2ccc(OC)cc2)cc1` (stereo not given), the growth is 89.4%. Next, `CC1CCCC(C(=O)O)C1C(=O)O` (stereo not given): 78.3%. In the case of `CCN(CC)CCOc1cccc2c1C(=O)c1cccc(OCCN(CC)CC)c1C2=O`, the growth was 17.5%. Turning to `Cc1ccc(NCCN(C)CC(C)O)c2c(=O)c3ccc(Cl)cc3sc12` (stereo not given), the growth is 39.6%. Turning to `CN(C)CCCOc1ccc(NC2=C(Cl)C(=O)C(Nc3ccc(OCCCN(C)C)cc3)=C(Cl)C2=O)cc1`, the growth is -56.2% (active). `COc1ccc2nc3cc(Cl)ccc3c(NCCCNCCO)c2c1`: the growth is -26.2% (active). Turning to `CN1CCN(C2=Nc3ccccc3Oc3ccc(Cl)cc32)CC1`, the growth was 94.8%. As to `CC(=O)N[C@H](C(=O)N[C@@H](CCCNC(=N)N)C(=O)N[C@@H](CCCCN)C(=O)N[C@@H](CCCNC(=N)N)C(=O)N[C@]1(C)CCCCCC/C=C\CCC[C@@](C)(C(=O)N[C@@H](CCCNC(=N)N)C(=O)N[C@@H](CCC(=O)O)C(=O)N[C@@H](CC(C)C)C(=O)N[C@H](C(=O)N[C@@H](CCC(=O)O)C(N)=O)C(C)C)NC(=O)[C@H](CCC(N)=O)NC(=O)[C@H](CC(C)C)NC(=O)[C@H](CC(C)C)NC(=O)[C@H](CCCNC(=N)N)NC(=O)[C@H](CCCNC(=N)N)NC(=O)[C@H](CC(C)C)NC1=O)C(C)C`, the growth was 12.4%. For `O=C(CNc1nnc(-c2cccnc2SCc2ccccc2)s1)Nc1nc(Cl)cc(Cl)n1`, the growth is 120%. For `O=S(=O)(Oc1ccc(-c2ccc3sccc3c2)cc1)c1ccc(F)cc1`, the growth was 94%. Next, `COc1ccc(/C=C2/SC(=S)NC2=O)c(OC)c1OC`: 79.5%; `CNS(=O)(=O)Oc1ccc(-c2sc3cc(OS(=O)(=O)NC)ccc3c2C(=O)c2ccc(OCCN3CCCCC3)cc2)cc1`: 62.4%.

As to `NC(=O)c1cccc(-n2ccc3cc(NC(=O)Nc4ccc(Cl)c(C(F)(F)F)c4)ccc32)n1`, the growth was 68.2%. Next, `C[C@@H](C[C@H](CCO)c1ccccc1)c1ccc2ccccc2c1`: -81.4% (active); `CN(C)CCCOc1cccc(NC2=C(Cl)C(=O)C(Nc3cccc(OCCCN(C)C)c3)=C(Cl)C2=O)c1`: 52%; `CCCC1(CN2c3ccccc3Sc3ccc(Cl)cc32)CCN(CC)C1` (stereo not given): 18.6%. As to `c1cnc2[nH]cc(-c3nc(-c4ccsc4)cs3)c2c1`, the growth was 84.7%. Regarding `CN1CCN(c2cc3c(cc2F)c(=O)c(C(=O)O)cn3-c2ccc(F)cc2)CC1`, the growth was 102%.

For the compound `CC(C)(C)OC(=O)CN1CCc2c(sc3ncnc(N/N=C/c4ccccc4Br)c23)C1`, the growth was 77.6%.

On to `Clc1ccc(/C=C2\CCCC3C2=Nc2ccccc2NC3c2ccc(Cl)cc2)cc1` (stereo not given), for which the growth is 78.5%. Regarding `CC(C)(O)CCl`, the growth was 98.4%. As to `O=C(O)c1ccc(-n2cc(CNc3ccc(Oc4ccccc4)cc3)c(-c3ccccc3)n2)cc1`, the growth was 76.5%. Next, `CN(C)CCOc1ccc(-c2nc3sccn3c2-c2ccnc(S(C)(=O)=O)n2)cc1`: 95%; `CC(C)(C)OC(=O)N1CCc2c(sc3ncnc(N/N=C/c4ccc(Br)cc4)c23)C1`: 50.2%; `COc1cc2cc(Oc3ccc(NC(=O)Nc4ccc(Cl)c(Cl)c4)cc3)c(C)nc2cc1OC`: 4.35% (active).

For the compound `CC(C)Cc1ccc([C@H](C)C(=O)O)cc1`, the growth was 102%.
